# According to PubChem BioAssay (NCATS):
# Several values for one entry are separate records, joined by “and”; a condition that tells them apart may be missing. Equal values may be shown once. Inconclusive results are not listed. Activity calls are given as the source filed them. Unless noted, calls follow the shape of the full dose curve.
# Legend:
# [1] = qHTS drug screen for cell cycle checkpoint inhibitors in PARPi-resistant BRCA-mutant ovarian cancer cell lines. (AID 1963452); details: PEO1/OlaR viability, CellTiter-Glo luminescence, 96 h; for Z-AUC: stronger effect = lower value
# Method in brief: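 PEO1, PEO4 and PEO1/OlaR ovarian cancer cells, 600 per well, exposed 96 h at 37C to a dilution series. Viability read by CellTiter-Glo luminescence, normalized to DMSO and empty wells; activity summarized as Z-AUC.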
# [2] = qHTS profiling for inhibitors of Plasmodium falciparum proliferation (AID 504749; active = well fitted inhibition curve with a large enough effect; also: nearly all actives have a fitted effect of over 60% in size;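 as to activity, negative = inhibition: 0% = DMSO vehicle and full inhibition = artemisinin control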); details: P. falciparum in erythrocytes, SYBR Green DNA, 72 h, at 28.7 µM (top of the series)
# Method in brief: (§1)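 Fluorescence of SYBR Green-bound parasite DNA, read at 485/535 nm, served as the growth measure. Infected erythrocytes were cultured with compound 72 h; artemisinin (0.29 uM) and DMSO wells defined the normalization range.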
# 3D7 = assay: as above; details: P. falciparum in erythrocytes, SYBR Green DNA, 72 h; series mostly up to 28.7 µM
# Method in brief: as §1
# 7G8 = assay: as above; details: P. falciparum in erythrocytes, SYBR Green DNA, 72 h; series mostly up to 28.7 µM
# Method in brief: as §1
# AA1029 = assay: as above; details: P. falciparum in erythrocytes, SYBR Green DNA, 72 h; series mostly up to 28.7 µM
# Method in brief: as §1
# AS120 = assay: as above; details: P. falciparum in erythrocytes, SYBR Green DNA, 72 h; series mostly up to 28.7 µM
# Method in brief: as §1
# ATS189 = assay: as above; details: P. falciparum in erythrocytes, SYBR Green DNA, 72 h; series mostly up to 28.7 µM
# Method in brief: as §1
# C2A = assay: as above; details: P. falciparum in erythrocytes, SYBR Green DNA, 72 h; series mostly up to 28.7 µM
# Method in brief: as §1
# CP185 = assay: as above; details: P. falciparum in erythrocytes, SYBR Green DNA, 72 h; series mostly up to 28.7 µM
# Method in brief: as §1
# CP191 = assay: as above; details: P. falciparum in erythrocytes, SYBR Green DNA, 72 h; series mostly up to 28.7 µM
# Method in brief: as §1
# CP192 = assay: as above; details: P. falciparum in erythrocytes, SYBR Green DNA, 72 h; series mostly up to 28.7 µM
# Method in brief: as §1
# CP194 = assay: as above; details: P. falciparum in erythrocytes, SYBR Green DNA, 72 h; series mostly up to 28.7 µM
# Method in brief: as §1
# CP201 = assay: as above; details: P. falciparum in erythrocytes, SYBR Green DNA, 72 h; series mostly up to 28.7 µM
# Method in brief: as §1
# CP203 = assay: as above; details: P. falciparum in erythrocytes, SYBR Green DNA, 72 h; series mostly up to 28.7 µM
# Method in brief: as §1
# CP211 = assay: as above; details: P. falciparum in erythrocytes, SYBR Green DNA, 72 h; series mostly up to 28.7 µM
# Method in brief: as §1
# CP217 = assay: as above; details: P. falciparum in erythrocytes, SYBR Green DNA, 72 h; series mostly up to 28.7 µM
# Method in brief: as §1
# CP215 = assay: as above; details: P. falciparum in erythrocytes, SYBR Green DNA, 72 h
# Method in brief: as §1
# [3] = measured here: PEO1 parental Z-AUC
# Potency is read from the fitted curve at half-maximal effect.
structure (smiles),measurement,setting,value
COc1ccc(-n2c(SCCCN3C(=O)c4cccc5cccc(c45)C3=O)nnc2-c2ccncc2)cc1,Z-AUC,[1],0.836 (inactive)
same,Z-AUC,[1]; [3],0.296
same,Z-AUC,[1]; measured here: PEO4 Z-AUC,0.916
NC(=O)c1cnc(N[C@@H]2CCCC[C@@H]2N)nc1Nc1cccc(-n2nccn2)c1,Z-AUC,[1],0.565 (inactive)
same,Z-AUC,[1]; [3],-0.0999
same,Z-AUC,[1]; measured here: PEO4 Z-AUC,0.242
CN1CCN(c2ccc(OC(F)(F)F)c(Nc3ncc4c(n3)-c3c(c(C(N)=O)nn3CCO)CC4)c2)CC1,Z-AUC,[1],-0.858 (inactive)
same,Z-AUC,[1]; [3],-1.94
same,Z-AUC,[1]; measured here: PEO4 Z-AUC,-1.88
CCCOc1ccc(CCc2nc3cc(-c4c(C)noc4C)ccc3n2CCN2CCOCC2)cc1,Z-AUC,[1],-0.591 (inactive)
same,Z-AUC,[1]; [3],-0.719
same,Z-AUC,[1]; measured here: PEO4 Z-AUC,-0.728
CN(C)N(C)C(=O)[C@@]1(Cc2ccccc2)CCCN(C(=O)[C@@H](Cc2c[nH]c3ccccc23)NC(=O)C(C)(C)N)C1,Z-AUC,[1],-0.303 (inactive)
same,Z-AUC,[1]; [3],-0.129
same,Z-AUC,[1]; measured here: PEO4 Z-AUC,0.0758
Cc1[nH]c2ccccc2c1CCNCc1ccc(/C=C/C(=O)NO)cc1,Potency,[1],77.6 nM (active)
same,Z-AUC,[1]; [3],-1.48
same,Z-AUC,[1]; measured here: PEO4 Z-AUC,-1.35
NCCOc1cc(C(=O)Nc2cc(OCCN)c3ccccc3n2)nc(C(=O)Nc2cc(OCCN)c3ccccc3n2)c1,Z-AUC,[1],-0.0869 (inactive)
same,Z-AUC,[1]; [3],-0.747
same,Z-AUC,[1]; measured here: PEO4 Z-AUC,-0.493
CCCC1(CCC)CCC2(CCN(CCCN(CC)CC)C2)CC1,Potency,[1],3890 nM (active)
same,Z-AUC,[1]; [3],-2.03
same,Z-AUC,[1]; measured here: PEO4 Z-AUC,-1.83
COc1cc(OC)c2c(=O)[nH]c(-c3cc(C)c(OCCO)c(C)c3)nc2c1,Z-AUC,[1],1.34 (inactive)
same,Z-AUC,[1]; [3],1.31
same,Z-AUC,[1]; measured here: PEO4 Z-AUC,1.15
COc1c(C)cc(NC(=O)c2nn(Cc3ccc(F)cc3)c3c2CN(C(=O)c2ccc[nH]2)C[C@]3(C)C(N)=O)cc1C,Z-AUC,[1],-0.421 (inactive)
same,Z-AUC,[1]; [3],-0.262
same,Z-AUC,[1]; measured here: PEO4 Z-AUC,-0.568
Cn1ncc(Cl)c1-c1cc(C(=O)N[C@H](CN)Cc2ccc(F)c(F)c2)sc1Cl,Z-AUC,[1],0.188 (inactive)
same,Z-AUC,[1]; [3],0.381
same,Z-AUC,[1]; measured here: PEO4 Z-AUC,-0.0194
FC(F)(F)c1ccc(/C=C/c2nc(COc3ccc(CCCCn4ccnn4)cc3)co2)cc1,Potency,[1],195 nM (active)
same,Z-AUC,[1]; [3],-3.45
same,Z-AUC,[1]; measured here: PEO4 Z-AUC,-2.45
CCCOc1ccc2nc(NC(=O)OC)sc2c1,"activity, negative = inhibition",[2]; parasite line A,-2.17% (inactive)
same,"activity, negative = inhibition",[2]; parasite line B,4.31% (inactive)
same,Potency,3D7,inactive
same,Potency,7G8,inactive
same,Potency,AA1029,inactive
same,Potency,AS120,inactive
same,Potency,ATS189,inactive
same,Potency,C2A,inactive
same,Potency,CP185,inactive
same,Potency,CP191,inactive
same,Potency,CP192,inactive
same,Potency,CP194,inactive
same,Potency,CP201,inactive
same,Potency,CP203,inactive
same,Potency,CP211,inactive
same,Potency,CP217,inactive
Cc1cc(C(=O)Nc2cc(Nc3ccc4c(/C=C/c5ccccn5)n[nH]c4c3)ccc2F)n(C)n1,Z-AUC,[1],-1.04 (inactive)
same,Z-AUC,[1]; [3],-0.196
same,Z-AUC,[1]; measured here: PEO4 Z-AUC,-0.912
COc1cccc(OCCCN)c1-c1cc(Nc2cnc(C#N)cn2)n[nH]1,Potency,[1],4.9 nM (active)
same,Z-AUC,[1]; [3],-2.4
same,Z-AUC,[1]; measured here: PEO4 Z-AUC,-2.98
C[C@H](Nc1ncnc2nc[nH]c12)c1cc2cccc(Cl)c2c(=O)n1-c1ccccc1,Z-AUC,[1],-0.68 (inactive) and -0.929 (inactive)
same,Z-AUC,[1]; [3],0.702 and -0.975
same,Z-AUC,[1]; measured here: PEO4 Z-AUC,0.729 and -0.588
O=C1NC(=O)C(c2cnc3ccccn23)=C1c1cn2c3c(cc(F)cc13)CN(C(=O)N1CCCCC1)CC2,Potency,[1],174 nM (active)
same,Z-AUC,[1]; [3],-1.85
same,Z-AUC,[1]; measured here: PEO4 Z-AUC,-1.33
O=C(O)C1=CO[C@@H](O[C@@H]2O[C@H](CO)[C@@H](O)[C@H](O)[C@H]2O)[C@@H]2C(CO)=CC[C@H]12,Z-AUC,[1],1.4 (inactive)
same,Z-AUC,[1]; [3],1.85
same,Z-AUC,[1]; measured here: PEO4 Z-AUC,1.61
FC(F)(F)c1ccc(CNc2ccc(Cc3c[nH]c4ncc(Cl)cc34)cn2)cn1,Z-AUC,[1],1.12 (inactive)
same,Z-AUC,[1]; [3],1.06
same,Z-AUC,[1]; measured here: PEO4 Z-AUC,1.21
N#Cc1ccc(COC[C@H]2O[C@@H](n3c(NCc4ccc(Cl)c(Cl)c4)nc4c(N)ncnc43)[C@H](O)[C@@H]2O)cc1,Z-AUC,[1],-0.735 (inactive)
same,Z-AUC,[1]; [3],-0.265
same,Z-AUC,[1]; measured here: PEO4 Z-AUC,0.0878
Cc1nc2ccc(-n3ncc(C(=O)c4cc5ccccc5[nH]4)c3N)cc2[nH]1,Z-AUC,[1],-0.798 (inactive)
same,Z-AUC,[1]; [3],-1.1
same,Z-AUC,[1]; measured here: PEO4 Z-AUC,-0.294
O=C(Nc1cccnc1)c1cc(-c2ccnc(F)c2)ccc1OCc1ccccc1,Z-AUC,[1],-0.389 (inactive)
same,Z-AUC,[1]; [3],-0.74
same,Z-AUC,[1]; measured here: PEO4 Z-AUC,-0.497
Cc1[nH]c(/C=C2\C(=O)Nc3ccc(S(=O)(=O)N(C)c4cccc(Cl)c4)cc32)c(C)c1C(=O)N1CCN(C)CC1,Z-AUC,[1],1.27 (inactive)
same,Z-AUC,[1]; [3],1.2
same,Z-AUC,[1]; measured here: PEO4 Z-AUC,1.26
CC(C)(C)Sc1c(CC(C)(C)C(=O)O)n(Cc2ccc(Cl)cc2)c2ccc(OCc3ccc4ccccc4n3)cc12,Z-AUC,[1],1.37 (inactive)
same,Z-AUC,[1]; [3],0.865
same,Z-AUC,[1]; measured here: PEO4 Z-AUC,0.962
COC1C(OC(=O)/C=C/C=C/C=C/C=C/C(=O)O)CCC2(CO2)C1C1(C)OC1CC=C(C)C (configuration not stated),Potency,7G8,5.6 nM (active)
same,Potency,CP191,50.1 nM (active)
same,Potency,CP194,536 nM (active)
same,Potency,CP201,7570 nM (active)
same,Potency,CP203,2690 nM (active)
same,Potency,CP211,37.9 nM (active)
same,Potency,CP215,6010 nM (active)
